Among the test systems are NCI-H23 lung; NCI-H226 lung; NCI-H322M lung; HOP-62 NSCLC; HOP-92 NSCLC; NCI-H522 lung; A549/ATCC NSCLC; 786-0 renal; K-562 leukemia; MALME-3M melanoma; MDA-MB-231 breast; RXF 393 renal; SF-268 CNS; SF-295 CNS; SF-539 CNS; UACC-257 melanoma; M14 melanoma; NCI-H460 lung; COLO 205 colon; DU-145 prostate.
Holding throughout (experiment): NCI-60 one-dose screen, 48 h (100 = growth as untreated, 0 = no growth, -100 = all killed)
Holding throughout (details): 10 µM unless noted

Compounds without any hit were thinned out: in the full panel of roughly 83,000, 20% have a hit.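 The test compound was applied at a single concentration to cells in 96-well plates for 48 hours, and percent growth was recorded.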 A number with no mark means an inactive call. Calls of active or inactive are those of the source. The calls were made as follows: active = growth percent below 10; inactive = the rest.

`NC(CS/C(Cl)=C/Cl)C(=O)O` (stereo unspecified): the growth in the experiment on NCI-H23 lung is 97.6%; in the experiment on NCI-H226 lung it was 86.9%; in the experiment on NCI-H322M lung, 73.5%; with HOP-62 NSCLC it was -3.21% (active); with HOP-92 NSCLC it was 83.3%; with NCI-H522 lung it was 93.4%. For the same molecule, the growth with A549/ATCC NSCLC is -52.9% (active); with 786-0 renal, 105%; with K-562 leukemia, 89.2%; in the experiment with MALME-3M melanoma, 89.6%; with MDA-MB-231 breast it was 88.1%; with RXF 393 renal, 105%. In addition, the growth is 99.3% in the experiment on SF-268 CNS; 9.28% (active) with SF-295 CNS; 104% in the experiment with SF-539 CNS; 78.3% in the experiment on UACC-257 melanoma; 58.2% in the experiment with M14 melanoma.

As to `O=[N+]([O-])/C(=C/c1ccccc1)c1ccccc1`, the growth with NCI-H23 lung is 99.4%; with NCI-H226 lung, 97.5%; in the experiment on NCI-H322M lung it was 106%; in the experiment on NCI-H460 lung it was 102%; in the experiment on HOP-92 NSCLC, 99.9%; with NCI-H522 lung, 83%. The growth in the experiment on A549/ATCC NSCLC was 101%; in the experiment with 786-0 renal, 97.9%; in the experiment with COLO 205 colon, 112%; in the experiment with DU-145 prostate, 106%; in the experiment on K-562 leukemia, 98.3%; with MALME-3M melanoma, 98.7%. For the same molecule, the growth in the experiment on MDA-MB-231 breast was 112%; in the experiment with RXF 393 renal, 97.1%; in the experiment with SF-268 CNS it was 106%; in the experiment with SF-295 CNS it was 98.9%; in the experiment on SF-539 CNS, 96%; with UACC-257 melanoma, 103%. Also, the growth in the experiment with M14 melanoma is 101%.

With `NC(=S)Nc1ccc2c(c1)Cc1ccccc1-2`, the growth in the experiment on NCI-H23 lung was 83.1%; in the experiment with NCI-H226 lung, 77.8%; with NCI-H322M lung, 89.2%; in the experiment with NCI-H460 lung, 94.8%; in the experiment with HOP-92 NSCLC it was 63.9%; in the experiment on NCI-H522 lung, 62.9%. Besides, the growth is 72.5% with A549/ATCC NSCLC; 115% in the experiment on 786-0 renal; 98.2% with COLO 205 colon; 108% in the experiment with DU-145 prostate; 82% with K-562 leukemia; 88.4% in the experiment on MALME-3M melanoma. Also, the growth in the experiment with MDA-MB-231 breast was 69.5%; in the experiment with RXF 393 renal, 102%; in the experiment with SF-268 CNS it was 90.5%; in the experiment with SF-295 CNS, 98.7%; in the experiment with UACC-257 melanoma, 69.9%; with M14 melanoma, 99.7%.

For `Clc1ccc(Cc2nc3ccccc3s2)cc1`, the growth in the experiment with NCI-H23 lung was 89.3%; with NCI-H226 lung, 89.2%; with NCI-H322M lung it was 89.2%; in the experiment with HOP-62 NSCLC, 115%; with HOP-92 NSCLC, 122%; with NCI-H522 lung it was 99.1%. Moreover, the growth with A549/ATCC NSCLC is 96.4%; with 786-0 renal, 109%; in the experiment with COLO 205 colon, 117%; in the experiment with DU-145 prostate, 98.6%; in the experiment on K-562 leukemia, 98.1%; with MDA-MB-231 breast it was 74%. The growth in the experiment with RXF 393 renal was 112%; with SF-268 CNS, 88.5%; in the experiment with SF-295 CNS it was 91.5%; in the experiment with SF-539 CNS, 106%; with UACC-257 melanoma it was 97.7%; in the experiment on M14 melanoma, 98.2%.

In the case of `CCOC(=O)c1cc(CC)sc1NC(=O)CC(C)=O`, the growth in the experiment with NCI-H23 lung was 43.2%; in the experiment with NCI-H226 lung it was 70.1%; in the experiment on NCI-H322M lung, 95.3%; with NCI-H460 lung it was 50.9%; in the experiment on HOP-92 NSCLC, 59%; in the experiment on NCI-H522 lung it was 34.4%. Also, the growth with A549/ATCC NSCLC was 78%; with 786-0 renal, 54.5%; with COLO 205 colon, 90.2%; in the experiment on DU-145 prostate it was 48.2%; in the experiment on K-562 leukemia it was 21.8%; in the experiment with MALME-3M melanoma it was 62.2%. The growth in the experiment with MDA-MB-231 breast was 54.9%; in the experiment on RXF 393 renal it was 61.7%; in the experiment with SF-268 CNS it was 60.1%; in the experiment on SF-295 CNS it was 43.2%; in the experiment with SF-539 CNS, 56.1%; with UACC-257 melanoma, 95.6%. The growth in the experiment on M14 melanoma is 88.6%.

Consider `CCc1cccc(CC)c1N1C(=O)C=CC1=O`, for which the growth in the experiment with NCI-H23 lung was 108%; with NCI-H226 lung, 117%; with NCI-H322M lung, 95.3%; with NCI-H460 lung, 96.1%; with HOP-92 NSCLC it was 56.5%; in the experiment with NCI-H522 lung, 91.6%. In addition, the growth in the experiment on A549/ATCC NSCLC is 71.9%; in the experiment with 786-0 renal, 82.5%; in the experiment with COLO 205 colon, 75.8%; in the experiment on DU-145 prostate, 112%; with K-562 leukemia, 23.8%; in the experiment on MALME-3M melanoma it was 121%. Moreover, the growth was 132% with MDA-MB-231 breast; 97.6% in the experiment with SF-268 CNS; 106% in the experiment on SF-295 CNS; 107% in the experiment on SF-539 CNS; 81.6% with UACC-257 melanoma; 86.6% with M14 melanoma.

With `O=C1CSC(=S)N1Cc1cccnc1`, the growth with NCI-H23 lung was 101%; in the experiment on NCI-H226 lung, 109%; with NCI-H322M lung, 85.7%; in the experiment on HOP-62 NSCLC it was 78.4%; in the experiment with HOP-92 NSCLC, 83.9%; in the experiment with NCI-H522 lung, 36.8%. The growth with A549/ATCC NSCLC was 95.4%; in the experiment with 786-0 renal, 44.6%; with COLO 205 colon it was 53.6%; with DU-145 prostate, 25%; in the experiment on K-562 leukemia, 7.08% (active); in the experiment with MALME-3M melanoma it was 102%. In addition, the growth is 106% with MDA-MB-231 breast; 107% with SF-268 CNS; 120% in the experiment on SF-295 CNS; 93.6% in the experiment on SF-539 CNS; 59.5% in the experiment on UACC-257 melanoma; 85.1% in the experiment on M14 melanoma.

With `S=C(SSC(=S)N1CCOCC1)N1CCOCC1`, the growth is 48.9% with NCI-H23 lung; 94.5% in the experiment with NCI-H226 lung; 116% in the experiment with NCI-H322M lung; 2.9% (active) in the experiment with NCI-H460 lung; 122% in the experiment with HOP-92 NSCLC; -50.2% (active) in the experiment on NCI-H522 lung. Besides, the growth was 57.2% in the experiment on A549/ATCC NSCLC; 103% in the experiment with 786-0 renal; 28.6% in the experiment with COLO 205 colon; 109% in the experiment on DU-145 prostate; 56.2% in the experiment on K-562 leukemia; 101% with MALME-3M melanoma. The growth is 104% in the experiment with MDA-MB-231 breast; 102% in the experiment on RXF 393 renal; 101% in the experiment on SF-268 CNS; 107% in the experiment with SF-295 CNS; 96.4% with SF-539 CNS; 64% with UACC-257 melanoma. Moreover, the growth with M14 melanoma is 55.5%.

(Values after PubChem BioAssay (NCI).)
